Screening results as filed in PubChem BioAssay.
GPR151 ag: activates the human receptor GPR151; Q8TDV0; PathHunter beta-arrestin GPR151 cells, luminescence; activation, % at 11.2 µM; hit rate 1% among 650,000; AID 1508602; in the data active = activation above about 4.9%;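 note: 0% = median of compound wells and 100% = cells with positive control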
TEAD-YAP block: TEAD-YAP interaction inhibition; inhibition, % at 9.12 µM; hit rate 1.4% among 640,000; HEK-TIYL cells, TEAD-Gal4/YAP UAS-luciferase luminescence; in the data active = inhibition above about 32%;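 note: 0% = median of test compound wells and 100% = reference inhibitor wells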
MITF primary: blocks human microphthalmia-associated transcription factor. O75030. AID 1259374. AlphaScreen MITF homodimerization, bead proximity signal. inhibition, % at 2.6 µM. hit rate 0.91% among 650,000; in the data active = inhibition above about 50%;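 note: 0% = vehicle wells with protein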
FBW7 act: activators of human E3 ligase FBW7 | Q969H0 | AlphaScreen FBW7–phospho-cyclin E peptide binding, activator screen | hit rate 0.13% among 650,000 | AID 1259310 | normalized activity (activation), % at 26.1 µM; in the data active = normalized activity above about 1.9%;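 note: purified mutant Fbw7 with reduced substrate affinity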
Target sequence (Q969H0 whole entry, looked up): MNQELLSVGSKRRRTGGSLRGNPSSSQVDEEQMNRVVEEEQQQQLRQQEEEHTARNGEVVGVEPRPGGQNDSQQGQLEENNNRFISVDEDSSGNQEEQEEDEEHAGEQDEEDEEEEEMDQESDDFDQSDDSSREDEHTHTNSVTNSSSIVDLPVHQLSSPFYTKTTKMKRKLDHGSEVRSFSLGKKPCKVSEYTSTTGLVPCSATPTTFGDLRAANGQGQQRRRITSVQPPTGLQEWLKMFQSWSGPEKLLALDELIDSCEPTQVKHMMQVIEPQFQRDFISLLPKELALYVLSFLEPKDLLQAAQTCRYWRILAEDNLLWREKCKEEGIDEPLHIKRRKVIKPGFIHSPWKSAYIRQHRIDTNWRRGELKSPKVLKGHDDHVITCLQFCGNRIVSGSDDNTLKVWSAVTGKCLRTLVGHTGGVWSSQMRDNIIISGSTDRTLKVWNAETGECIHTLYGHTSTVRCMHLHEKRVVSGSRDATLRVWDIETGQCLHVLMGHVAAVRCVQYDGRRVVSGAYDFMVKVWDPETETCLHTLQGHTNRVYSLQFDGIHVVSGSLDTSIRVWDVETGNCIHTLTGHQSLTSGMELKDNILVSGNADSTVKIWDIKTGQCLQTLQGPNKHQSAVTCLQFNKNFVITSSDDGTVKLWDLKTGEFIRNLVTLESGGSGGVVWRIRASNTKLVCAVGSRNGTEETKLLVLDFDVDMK
Active calls of the source: *; ! = not confirmed by another sample. An excerpt weighted towards active compounds, which were near 3.4% of everything screened.

SMILES | GPR151 ag | TEAD-YAP block | MITF primary | FBW7 act
CCN(CC)c1ccc(C(NC(=O)C(C)C)c2ccc3cccnc3c2O)cc1 (stereo unspecified) | -1.3 | 73.5* | 19.8 | -1.0
Cc1ccc(OCCN2CCOCC2)c([N+](=O)[O-])c1 | 1.2 | 0.3 | 46.4 | -0.2
COc1cc(NS(=O)(=O)c2ccc3[nH]c4c(c3c2)CCCC4)cc(OC)c1OC | 1.1 | 55.3* | 6.3 | 0.2
CC(=O)c1ccc(Nc2nc3ccc(C(=O)c4ccccc4)cc3n3cnnc23)cc1 | -1.3 | 6.3 | -4.1 | -0.1
C=CCc1cccc2cc(C(=O)Nc3cccc(O)c3)c(=O)oc12 | -0.7 | 57.9* | 18.9 | 0.3
CCOC(=O)c1cnn(-c2nc(C)nc3sc4c(c23)CCCC4)c1N | 0.2 | -17.2 | -2.8 | -0.1
Clc1cnc(Nc2ccc(-n3cnc(N4CCOCC4)n3)cc2)nc1-c1ccno1 | -0.7 | 9.1 | 3.6 | 0.6
Cc1cc(/C=C2\SC(=Nc3ccccc3Cl)NC2=O)c(C)n1-c1ccccc1 | 2.2 | 48.2* | -2.0 | -0.1
COc1cccc(/C=N/NC(=O)c2cccc(Br)c2)c1O | -0.1 | 63.6* | 20.0 | -0.8
Cc1ccc(C)n1-c1ccc(C(=O)O)cc1O | -0.9 | -9.5 | 61.6* | -0.7
Cc1cc([N+](=O)[O-])ccc1NCc1c[nH]c2ccccc12 | -0.6 | -11.0 | 23.1 | 0.6
COc1ccc(N2C(=O)c3cccnc3C2=O)cc1 | -0.4 | -6.4 | 16.3 | -0.1
Cc1ccc2c(c1)C1CC(C)(O2)N(c2cccc(Cl)c2)C(=O)N1 (stereo unspecified) | -0.6 | 6.9 | 7.7 | 0.8
Cc1cccc(CN2CCN(C(=O)CCl)CC2)c1 | 1.9 | 37.8* | 1.6 | 0.0
CC(=O)N1CCc2c(sc(NC(=O)CCc3ccccc3)c2C#N)C1 | 0.7 | 53.6* | -3.7 | -0.1
Cc1nc(NCc2ccco2)c2c3c(sc2n1)CCCC3 | -0.5 | -5.7 | 4.5 | 0.1
COC(=O)c1ccc2c(c1)C(=O)/C(=C/c1cc(OC)c(OC)c(OC)c1)O2 | 1.0 | -7.9 | 4.6 | 0.1
O=C(O)Cc1ccc(NCc2ccccc2)cc1 | -0.2 | 12.8 | 7.7 | 0.1
CC(=O)C(Cc1ccccc1)NC(=O)CN1C(=O)c2ccccc2C1=O (stereo unspecified) | -0.3 | 6.0 | 2.5 | 0.1
O=C(COc1ccccc1)Nc1ccc(Oc2ccc3c(c2)C(=O)NC3=O)cc1 | -0.6 | 50.8* | 7.9 | 0.3
Cc1ccc(NC(=O)C(CCC(N)=O)NC(=O)OCc2ccccc2)cc1C (stereo unspecified) | 0.6 | 7.2 | 0.3 | -0.4
Nc1cccc(Oc2ccc3c(c2)C(=O)N(c2cccc(N)c2)C3=O)c1 | 2.6 | -2.5 | -0.7 | -0.2
COc1ccc(-c2c(C)oc3cc(OS(C)(=O)=O)ccc3c2=O)cc1 | 0.5 | 36.9* | 3.1 | -0.1
Cc1ccc(N2C(=O)C(Cl)=C(N(C)c3ccccc3)C2=O)cc1 | -0.1 | 52.4* | 19.3 | 0.0
O=C1CCC(N2CCN(c3ccc(F)cc3)CC2)CCN1Cc1ccc(F)c(F)c1 (stereo unspecified) | -0.7 | 5.6 | -5.6 | -0.1
SMILES | GPR151 ag | TEAD-YAP block | MITF primary | FBW7 act
O=C(NCc1ccccc1)c1ccc2nc(Nc3ccncc3)sc2c1 | 0.2 | -17.2 | 8.0 | -0.1
CC(=O)N1CCC(Oc2ccc(-c3ccsc3)cc2)CC1 | 1.4 | -34.7 | 10.5 | 0.0
c1ccc(-c2cn3nc4c(nc3n2)CCCC4)cc1 | -8.6 | 85.1* | 2.9 | 0.1
Nc1ccc(-c2nc3cc(N)ccc3s2)cc1 | -4.6 | 47.5* | 5.4 | 1.8
Cc1ccc(O)c(NC(=O)c2ccc(N3C(=O)c4ccc([N+](=O)[O-])cc4C3=O)cc2)c1 | -0.2 | 55.0* | -26.2 | 0.1
Cc1cccc(C)c1OCC(=O)OCc1nnc(-c2ccccc2)o1 | 0.0 | 14.5 | 11.7 | 0.3
CCCc1cc(N2CCN(c3ccc(C(C)=O)cc3)CC2)n2cnnc2n1 | -1.0 | 41.5* | 4.8 | -0.2
COc1ccc(OC)c(C2C=C(c3cccc(Br)c3)Nc3ncnn32)c1 (stereo unspecified) | 1.5 | 11.7 | 2.9 | -0.1
COc1ccc(-n2c(=O)c3c4c(sc3n3c(SCc5ccccc5)nnc23)COC(C)(C)C4)cc1 | -0.4 | 3.9 | 6.1 | 0.0
COc1cc(C(=O)COC(=O)c2ccc(Cl)cc2N)cc(OC)c1OC | 0.0 | 52.9* | 1.3 | 0.4
Cc1ccc(C(=O)c2ccc(N)cc2)cc1C | 1.9 | 51.7* | 33.7 | 0.3
O=c1cc(-c2ccccc2)oc2cc(O)ccc12 | -2.0 | 51.1*! | -6.1 | -0.2
CCOC(=O)C1(C)NC(c2ccccc2C)C2C(=O)N(c3ccc(C)cc3)C(=O)C21 (stereo unspecified) | 0.0 | 15.8 | 11.6 | -0.1
C=CCc1ccccc1OCC(=O)N/N=C/c1ccccc1 | 0.3 | 50.8* | -5.6 | 0.0
COc1cc2ccc(=O)oc2cc1O | -0.7 | 7.2 | 2.4 | -0.1
O=C(Cc1ccccc1)Nc1ccc(N2C(=O)c3ccc4c5c(ccc(c35)C2=O)CC4)cc1 | 1.3 | 43.2* | -1.1 | -0.1
NC(=O)c1ccccc1OCC(=O)Nc1cccc(C(F)(F)F)c1 | -0.1 | -69.5 | -1.4 | -0.2
O=C(c1cccc(F)c1)N1CCN(Cc2ccccn2)CC1 | 1.4 | -5.2 | 43.2 | -0.2
CCCc1oc2ccc(NS(=O)(=O)c3ccc(C)cc3)cc2c1C(=O)OCC | 0.3 | 57.1* | 17.4 | 0.1
O=C(CSC1=Nc2ccccc2C2=NC(Cc3c[nH]c4ccccc34)C(=O)N12)NCC1CCCO1 (stereo unspecified) | -2.4 | 2.4 | 8.5 | 0.0
COc1ccccc1NC(=O)C1CC12CCN(Cc1ccc3nsnc3c1)CC2 (stereo unspecified) | 0.6 | 3.0 | -7.4 | 0.3
CCOc1ccc(CN2CCN(S(=O)(=O)CC)CC2)cc1 | -0.5 | 0.0 | 42.3 | -0.1
CCOC(=O)c1c(C)oc2ccc(NS(=O)(=O)c3ccc(Cl)cc3)cc12 | 0.4 | 10.7 | 2.9 | 0.0
C/C(=N/NC(=O)CNC(=O)/C=C/c1ccco1)c1ccc(N)cc1 | -1.3 | 8.4 | 4.8 | 0.9
CCCCCCOc1ccc(C(=O)Nc2nc3ccccc3s2)cc1 | -0.1 | 6.6 | 9.4 | -0.1
SMILES | GPR151 ag | TEAD-YAP block | MITF primary | FBW7 act
COc1ccc(N=CC2=C(O)c3ccccc3C2=O)c(OC)c1 | 1.2 | 69.4* | 2.9 | 0.0
CN1CCN(c2ccnc3c(-c4ccccc4F)cnn23)CC1 | 0.9 | 66.9* | -11.7 | -0.2
O=C(COc1ccc2c(c1)CCC2)Nc1nccs1 | -2.7 | 73.9* | 4.8 | -0.2
Cc1ccc(CNc2nc(CN(C)C3CCOC3)nc3ccccc23)cc1 (stereo unspecified) | -0.7 | 11.3 | 9.7 | -0.3
CCOC(=O)C1CCCN(c2cc(Nc3cccc(OC)c3)c3c4c(onc24)-c2ccccc2C3=O)C1 (stereo unspecified) | 0.1 | -2.3 | 64.3* | -0.5
Cn1ncc2c(NCCc3ccccc3)ncnc21 | -0.8 | -33.9 | 3.8 | 0.1
COc1cccc(C2C3=C(NCCN=C3c3ccc(Cl)cc3)C(=O)N2c2ccccc2)c1 (stereo unspecified) | 1.0 | 58.2* | 6.0 | 0.0
Nc1nonc1C(=O)N/N=C/c1cc(Cl)cc(Cl)c1O | 2.1 | 9.4 | 68.2* | -0.9
CC1(C)Cc2c(c(N3CCOCC3)nc3snc(N)c23)CO1 | 0.6 | 35.9* | 7.0 | 0.0
Oc1cccc(/C=N/NC(=S)N/N=C/c2cccc(O)c2O)c1O | 0.0 | -1.4 | 36.9 | -0.3
